Holding throughout (assay): PBM; 200 nM protein, PBS
Common to all, as to conditions: dsDNA, one strand shown

For assay [1], the target named is T1, SIX6 (Homo sapiens, UniProt O95475 114-200, L167I).
T1 sequence: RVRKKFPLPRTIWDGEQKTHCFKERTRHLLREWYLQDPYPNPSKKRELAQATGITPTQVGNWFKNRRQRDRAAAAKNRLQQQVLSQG

Assay [2] deals with T2, SIX6 (Homo sapiens, UniProt O95475 114-200, L143V).
T2 sequence: T1 sequence with L30V, I54L

The target in assay [3] is T3, SIX6 (Homo sapiens, UniProt O95475 114-200, H141N).
T3 sequence: T1 sequence with H28N, I54L

Assay [4] deals with T4, SIX6 (Homo sapiens, UniProt O95475 114-200, T165P).
T4 sequence: T1 sequence with T52P, I54L

Assay [5] concerns the target T5, SIX6 (Homo sapiens, UniProt O95475 114-200, L167M).
T5 sequence: T1 sequence with I54M

The target in assay [6] is T6, SIX6 (Homo sapiens, UniProt O95475 114-200, L143M).
T6 sequence: T1 sequence with L30M, I54L

Assay [7] has as its target T7, SIX6 (Homo sapiens, UniProt O95475 114-200, L143I).
T7 sequence: T1 sequence with L30I, I54L

For assay [8], the target named is T8, SIX6 (Homo sapiens, UniProt O95475 114-200, T165G).
T8 sequence: T1 sequence with T52G, I54L

In assay [9] the target is T9, SIX6 (Homo sapiens, UniProt O95475 114-200, T139Q).
T9 sequence: T1 sequence with T26Q, I54L

In assay [10] the target is T10, SIX6 (Homo sapiens, UniProt O95475 114-200, T165A).
T10 sequence: T1 sequence with T52A, I54L

In assay [11] the target is T11, SIX6 (Homo sapiens, UniProt O95475 114-200, L167V).
T11 sequence: T1 sequence with I54V

Assay [12] concerns the target T12, SIX6 (Homo sapiens, UniProt O95475 114-200).
T12 sequence: T1 sequence with I54L

The target of assay [13] is T13, SIX6 (Homo sapiens, UniProt O95475 114-200, T165I).
T13 sequence: T1 sequence with T52I, I54L

Assay [14] concerns the target HOXA2 (Homo sapiens, UniProt O43364 129-215, R185T).
In assay [15] the target is HOXA2 (Homo sapiens, UniProt O43364 129-215, R185K).
In assay [16] the target is HOXA2 (Homo sapiens, UniProt O43364 129-215, Y150S).
The target of assay [17] is HOXA2 (Homo sapiens, UniProt O43364 129-215).

Residue numbers refer to the chain shown, from its start.

Sequence of HOXA2 (Homo sapiens, UniProt O43364 129-215, R185T) (O43364 129-215 R185T): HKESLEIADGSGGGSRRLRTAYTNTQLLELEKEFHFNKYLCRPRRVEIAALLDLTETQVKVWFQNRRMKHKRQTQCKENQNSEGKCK
Sequence of HOXA2 (Homo sapiens, UniProt O43364 129-215, R185K) (O43364 129-215 R185K): as the sequence (O43364 129-215 R185T) above, with T57K counted along it
Sequence of HOXA2 (Homo sapiens, UniProt O43364 129-215, Y150S) (O43364 129-215 Y150S): as the sequence (O43364 129-215 R185T) above, with Y22S, T57R counted along it
Sequence of HOXA2 (Homo sapiens, UniProt O43364 129-215) (O43364 129-215): as the sequence (O43364 129-215 R185T) above, with T57R counted along it

GGGGGCCA: the binding signal in the assay with SIX6 [1] is 8.93 upbm affinity estimate (log intensity, higher = more binding, comparable within an allelic series); with SIX6 [2] it was 8.85 upbm affinity estimate (log intensity, higher = more binding, comparable within an allelic series); in the assay with SIX6 [3], 8.92 upbm affinity estimate (log intensity, higher = more binding, comparable within an allelic series); with SIX6 [4], 8.83 upbm affinity estimate (log intensity, higher = more binding, comparable within an allelic series); with SIX6 [5], 9.04 upbm affinity estimate (log intensity, higher = more binding, comparable within an allelic series); with SIX6 [6] it was 9.04 upbm affinity estimate (log intensity, higher = more binding, comparable within an allelic series). Besides, the binding signal with SIX6 [7] is 8.87 upbm affinity estimate (log intensity, higher = more binding, comparable within an allelic series); in the assay with SIX6 [8], 8.92 upbm affinity estimate (log intensity, higher = more binding, comparable within an allelic series); with SIX6 [9], 9.03 upbm affinity estimate (log intensity, higher = more binding, comparable within an allelic series); with SIX6 [10] it was 9.09 upbm affinity estimate (log intensity, higher = more binding, comparable within an allelic series); with SIX6 [11] it was 9.02 upbm affinity estimate (log intensity, higher = more binding, comparable within an allelic series); with SIX6 [12] it was 9.03 upbm affinity estimate (log intensity, higher = more binding, comparable within an allelic series). For the same sequence, the binding signal with SIX6 [13] is 9.05 upbm affinity estimate (log intensity, higher = more binding, comparable within an allelic series).

On to CGGCCACC, for which the binding signal in the assay with SIX6 [1] was 8.7 upbm affinity estimate (log intensity, higher = more binding, comparable within an allelic series); in the assay with SIX6 [2], 8.6 upbm affinity estimate (log intensity, higher = more binding, comparable within an allelic series); with SIX6 [3], 8.63 upbm affinity estimate (log intensity, higher = more binding, comparable within an allelic series); with SIX6 [4] it was 8.71 upbm affinity estimate (log intensity, higher = more binding, comparable within an allelic series); with SIX6 [5], 8.67 upbm affinity estimate (log intensity, higher = more binding, comparable within an allelic series); with SIX6 [6] it was 8.54 upbm affinity estimate (log intensity, higher = more binding, comparable within an allelic series). Also, the binding signal with SIX6 [7] is 8.75 upbm affinity estimate (log intensity, higher = more binding, comparable within an allelic series); with SIX6 [8], 8.72 upbm affinity estimate (log intensity, higher = more binding, comparable within an allelic series); with SIX6 [9], 8.67 upbm affinity estimate (log intensity, higher = more binding, comparable within an allelic series); with SIX6 [10], 8.71 upbm affinity estimate (log intensity, higher = more binding, comparable within an allelic series); with SIX6 [11] it was 8.66 upbm affinity estimate (log intensity, higher = more binding, comparable within an allelic series); with SIX6 [12], 8.55 upbm affinity estimate (log intensity, higher = more binding, comparable within an allelic series). The binding signal with SIX6 [13] was 8.64 upbm affinity estimate (log intensity, higher = more binding, comparable within an allelic series).

As for CTGCGGAC, the binding signal with SIX6 [1] was 8.88 upbm affinity estimate (log intensity, higher = more binding, comparable within an allelic series); in the assay with SIX6 [2], 8.75 upbm affinity estimate (log intensity, higher = more binding, comparable within an allelic series); in the assay with SIX6 [3], 8.87 upbm affinity estimate (log intensity, higher = more binding, comparable within an allelic series); with SIX6 [4] it was 8.83 upbm affinity estimate (log intensity, higher = more binding, comparable within an allelic series); with SIX6 [5] it was 8.84 upbm affinity estimate (log intensity, higher = more binding, comparable within an allelic series); in the assay with SIX6 [6], 8.84 upbm affinity estimate (log intensity, higher = more binding, comparable within an allelic series). The binding signal with SIX6 [7] was 8.83 upbm affinity estimate (log intensity, higher = more binding, comparable within an allelic series); with SIX6 [8], 8.91 upbm affinity estimate (log intensity, higher = more binding, comparable within an allelic series); in the assay with SIX6 [9] it was 9.05 upbm affinity estimate (log intensity, higher = more binding, comparable within an allelic series); with SIX6 [10] it was 8.83 upbm affinity estimate (log intensity, higher = more binding, comparable within an allelic series); in the assay with SIX6 [11], 8.84 upbm affinity estimate (log intensity, higher = more binding, comparable within an allelic series); with SIX6 [12], 8.84 upbm affinity estimate (log intensity, higher = more binding, comparable within an allelic series). Besides, the binding signal with SIX6 [13] was 8.85 upbm affinity estimate (log intensity, higher = more binding, comparable within an allelic series).

Regarding AGCCGGCT, the binding signal with SIX6 [1] was 9.39 upbm affinity estimate (log intensity, higher = more binding, comparable within an allelic series); with SIX6 [2], 9.1 upbm affinity estimate (log intensity, higher = more binding, comparable within an allelic series); with SIX6 [3] it was 9.34 upbm affinity estimate (log intensity, higher = more binding, comparable within an allelic series); with SIX6 [4], 8.96 upbm affinity estimate (log intensity, higher = more binding, comparable within an allelic series); with SIX6 [5], 9.33 upbm affinity estimate (log intensity, higher = more binding, comparable within an allelic series); with SIX6 [6], 9.42 upbm affinity estimate (log intensity, higher = more binding, comparable within an allelic series). Besides, the binding signal was 9.2 upbm affinity estimate (log intensity, higher = more binding, comparable within an allelic series) with SIX6 [7]; 9.33 upbm affinity estimate (log intensity, higher = more binding, comparable within an allelic series) with SIX6 [8]; 7.56 upbm affinity estimate (log intensity, higher = more binding, comparable within an allelic series) with HOXA2 [14]; 9.36 upbm affinity estimate (log intensity, higher = more binding, comparable within an allelic series) in the assay with SIX6 [9]; 9.35 upbm affinity estimate (log intensity, higher = more binding, comparable within an allelic series) with SIX6 [10]; 10.5 upbm affinity estimate (log intensity, higher = more binding, comparable within an allelic series) in the assay with HOXA2 [15]. The binding signal with SIX6 [11] was 9.33 upbm affinity estimate (log intensity, higher = more binding, comparable within an allelic series); with SIX6 [12] it was 9.39 upbm affinity estimate (log intensity, higher = more binding, comparable within an allelic series); with SIX6 [13], 9.26 upbm affinity estimate (log intensity, higher = more binding, comparable within an allelic series); with HOXA2 [16] it was 10.2 upbm affinity estimate (log intensity, higher = more binding, comparable within an allelic series); with HOXA2 [17], 7.61 upbm affinity estimate (log intensity, higher = more binding, comparable within an allelic series).

As for CGGCTTCC, the binding signal is 9 upbm affinity estimate (log intensity, higher = more binding, comparable within an allelic series) in the assay with SIX6 [1]; 8.76 upbm affinity estimate (log intensity, higher = more binding, comparable within an allelic series) with SIX6 [2]; 8.87 upbm affinity estimate (log intensity, higher = more binding, comparable within an allelic series) with SIX6 [3]; 8.79 upbm affinity estimate (log intensity, higher = more binding, comparable within an allelic series) with SIX6 [4]; 8.83 upbm affinity estimate (log intensity, higher = more binding, comparable within an allelic series) with SIX6 [5]; 9 upbm affinity estimate (log intensity, higher = more binding, comparable within an allelic series) with SIX6 [6]. Also, the binding signal in the assay with SIX6 [7] was 8.88 upbm affinity estimate (log intensity, higher = more binding, comparable within an allelic series); in the assay with SIX6 [8], 9 upbm affinity estimate (log intensity, higher = more binding, comparable within an allelic series); with SIX6 [9] it was 9.03 upbm affinity estimate (log intensity, higher = more binding, comparable within an allelic series); with SIX6 [10] it was 8.96 upbm affinity estimate (log intensity, higher = more binding, comparable within an allelic series); with SIX6 [11] it was 8.89 upbm affinity estimate (log intensity, higher = more binding, comparable within an allelic series); with SIX6 [12], 8.96 upbm affinity estimate (log intensity, higher = more binding, comparable within an allelic series). In addition, in the assay with SIX6 [13], the binding signal is 8.91 upbm affinity estimate (log intensity, higher = more binding, comparable within an allelic series).
